Results from PubChem BioAssay (EPA / NIEHS).
Values joined by “and” are separate entries in the source; they are usually repeats but may differ in a detail not shown here. Identical values can stand only once. A structure can be active in one record and inactive in another. Active and inactive are the calls of the source. How the source made its calls: active means hit-call score of the fitted dose curve at least 0.9, where 1 is the maximum; inactive means score below 0.9.

Key:
[1] = target: Bile acid receptor (Homo sapiens) (UniProt Q96RI1); experiment: ATG_IR1_CIS: Attagene CIS-FACTORIAL HepG2 Assay for human Nuclear Receptor Subfamily 1 Group H Member 4 (NR1H4), IR1 submotif (AID 2282946); settings: IR1 reporter transcription, actives raise or lower the signal
In short: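 HepG2 cells transiently transfected with multiple cis-promoter-driven reporter units to measure endogenous transcription factor activity; 24 h exposure. Reporter mRNA read by RT-PCR, FAM labelling, HpaI digestion and capillary electrophoresis. Bidirectional fit versus DMSO.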

[2] = ATG_GRE_CIS: Attagene CIS-FACTORIAL HepG2 Assay for human Glucocorticoid Response Elements (GRE) (AID 2282947); settings: HepG2 GRE cis-reporter, Attagene multiplex mRNA; actives raise or lower the signal
In short: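 Transiently transfected HepG2 cells carrying GRE cis-reporter units (endogenous TF activity) dosed 24 h; reporter mRNA quantified by RT-PCR, 6-FAM labelling, HpaI digestion and capillary electrophoresis. Bidirectional fit versus DMSO baseline.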

[3] = ATG_ISRE_CIS: Attagene CIS-FACTORIAL HepG2 Assay for human Interferon Regulatory Factor 1 (IRF1) binding to an Interferon-Stimulated Response Element (ISRE) (AID 2282948); settings: HepG2 ISRE cis-reporter (Attagene), mRNA transcription readout; actives raise or lower the signal
In short: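 Cell-based cis-reporter assay; HepG2; 24 h exposure; reporter mRNA by RT-PCR plus capillary electrophoresis fluorescence; activity in either direction scored relative to DMSO.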

[4] = ATG_M_32_CIS: Attagene CIS-FACTORIAL HepG2 Assay for M32 Transcription Factor (Internal Marker) (AID 2282949); settings: HepG2 Attagene cis-factorial M32 reporter, mRNA; actives raise or lower the signal;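 further: background control marker of the multiplexed CIS panel rather than a real target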
In short: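 HepG2 cells transiently transfected with multiplexed cis-regulated reporter units, dosed 24 h. Reporter mRNA quantified by RT-PCR, 6-FAM labelling, HpaI digestion and capillary electrophoresis; bidirectional fit vs DMSO.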

[5] = ATG_M_06_CIS: Attagene CIS-FACTORIAL HepG2 Assay for M06 Transcription Factor (Internal Marker) (AID 2282950); settings: HepG2 Attagene CIS-FACTORIAL M06 internal marker reporter; actives raise or lower the signal
In short: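 Fluorescence-labelled RT-PCR products from cis-promoter reporter units, cut with HpaI and resolved by capillary electrophoresis, give the signal. Cells are human HepG2, dosed for 24 h. Serves as background control, fitted relative to DMSO.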

[6] = target: Hypoxia-inducible factor 1-alpha (Homo sapiens) (UniProt Q16665); experiment: ATG_HIF1a_CIS: Attagene CIS-FACTORIAL HepG2 Assay for human Hypoxia Inducible Factor 1 (HIF1A) (AID 2282951); settings: HepG2 Attagene cis-factorial HIF1a reporter transcription; actives raise or lower the signal
In short: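 In this multiplexed cell assay, HepG2 cells bearing transfected cis reporters are dosed for 24 h and reporter mRNA is read by RT-PCR plus capillary electrophoresis; signal increases and decreases are both scored against DMSO.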

[7] = target: Hepatocyte nuclear factor 6 (Homo sapiens) (UniProt Q9UBC0); experiment: ATG_HNF6_CIS: Attagene CIS-FACTORIAL HepG2 Assay for human Hepatocyte Nuclear Factor 6 (HNF6) (AID 2282952); settings: HepG2 Attagene cis-factorial HNF6 reporter transcription; actives raise or lower the signal
In short: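 Cells are HepG2 carrying transiently transfected cis-promoter reporter units. Treatment lasts 24 h, after which reporter transcripts are reverse-transcribed, amplified, FAM-labelled and sized by capillary electrophoresis. DMSO serves as baseline.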

[8] = target: Heat shock factor protein 1 (Homo sapiens) (UniProt Q00613); experiment: ATG_HSE_CIS: Attagene CIS-FACTORIAL HepG2 Assay for human Heat Shock Transcription Factor 1 (HSE) (AID 2282953); settings: HepG2 HSE cis-reporter, Attagene RNA transcription; actives raise or lower the signal
In short: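 After a 24 h incubation with test chemical, transfected HepG2 cells were harvested for RNA; reporter transcripts were measured by RT-PCR and capillary electrophoresis. Values reflect gain or loss of signal relative to DMSO.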

[9] = ATG_MRE_CIS: Attagene CIS-FACTORIAL HepG2 Assay for human Metal Responsive Element (MRE) (AID 2282954); settings: HepG2 MRE cis-reporter transcription, Attagene multiplex; actives raise or lower the signal
In short: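 HepG2 cells transiently transfected with cis-element-driven reporter units; mRNA measured 24 h after dosing. Reporter transcripts quantified by RT-PCR, FAM labelling, HpaI digestion and capillary electrophoresis; bidirectional fit versus DMSO.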

[10] = ATG_PBREM_CIS: Attagene CIS-FACTORIAL HepG2 Assay for human Phenobarbital-responsive Enhancer Module (PBREM) (AID 2282955); settings: HepG2 PBREM cis-reporter, Attagene multiplexed transcription; actives raise or lower the signal
In short: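 After a 24 h incubation with test chemical, transfected HepG2 cells yield total RNA; reporter-specific RT-PCR products are fluorescently labelled, HpaI-digested and resolved by capillary electrophoresis against ROX size standards.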

[11] = target: Paired box protein Pax-6 (Homo sapiens) (UniProt P26367); experiment: ATG_Pax6_CIS: Attagene CIS-FACTORIAL HepG2 Assay for human Paired Box 6 (PAX6) (AID 2282956); settings: HepG2 CIS-FACTORIAL PAX6 reporter transcription, RNA readout; actives raise or lower the signal
In short: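 Multiplexed cis-reporter HepG2 system; 24 h treatment; reporter mRNA read by RT-PCR/CE fluorescence; bidirectional fit vs DMSO.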

[12] = ATG_PPRE_CIS: Attagene CIS-FACTORIAL HepG2 Assay for human Peroxisome Proliferator-activated Response Element (PPRE) (AID 2282958); settings: HepG2 PPRE cis-element reporter, Attagene transcription factor profiling; actives raise or lower the signal
In short: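 Multiplexed reporter transcription units under cis-regulatory promoters were transfected into HepG2 cells to capture endogenous factor activity. A 24 h incubation preceded RNA isolation and fluorescent RT-PCR fragment analysis.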

[13] = ATG_RORE_CIS: Attagene CIS-FACTORIAL HepG2 Assay for human RAR-related Orphan Receptor Element (RORE) (AID 2282959); settings: HepG2 Attagene cis-factorial RORE reporter, mRNA; actives raise or lower the signal
In short: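 Fluorescence intensity of reporter-specific cDNA fragments, separated by capillary electrophoresis, gives the signal. Source: HepG2 liver cells transiently transfected with cis-element reporters and exposed 24 h; DMSO-normalized bidirectional fit.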

[14] = ATG_Sox_CIS: Attagene CIS-FACTORIAL HepG2 Assay for human SRY-box transcription factor (SOX) (AID 2282960); settings: HepG2 Attagene cis-factorial SOX reporter, mRNA; actives raise or lower the signal
In short: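 After 24 h of chemical treatment, transfected HepG2 reporter cells are lysed for total RNA. Transcript levels come from RT-PCR with labelled primer extension and capillary electrophoresis, analysed bidirectionally versus DMSO.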

[15] = target: Transcription factor Sp1 (Homo sapiens) (UniProt P08047); experiment: ATG_Sp1_CIS: Attagene CIS-FACTORIAL HepG2 Assay for human Specificity Protein 1 (Sp1) (AID 2282961); settings: HepG2 Sp1 cis-reporter transcription, actives raise or lower the signal
In short: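 Sp1-driven reporter mRNA, read as capillary electrophoresis fluorescence after RT-PCR, in transiently transfected HepG2 cells dosed for 24 h; signal change in either direction relative to DMSO.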

[16] = ATG_SREBP_CIS: Attagene CIS-FACTORIAL HepG2 Assay for human Sterol Regulatory Element Binding (SREBP) (AID 2282962); settings: HepG2 Attagene cis-factorial SREBP reporter, mRNA; actives raise or lower the signal
In short: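 mRNA induction of transfected cis-promoter reporters in HepG2 cells, 24 h post-dose. Detection: RT-PCR with 6-FAM-labelled products, HpaI digest, capillary electrophoresis. DMSO served as negative control and baseline.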

[17] = target: Signal transducer and activator of transcription 3 (Homo sapiens) (UniProt P40763); experiment: ATG_STAT3_CIS: Attagene CIS-FACTORIAL HepG2 Assay for human Signal Transducer and Activator of Transcription 3 (STAT3) (AID 2282963); settings: HepG2, Attagene cis-factorial STAT3 reporter transcription; actives raise or lower the signal
In short: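 HepG2 cells transiently transfected with multiple cis-element-driven reporter units report endogenous transcription factor activity. After 24 h compound exposure, reporter mRNA is measured by RT-PCR, 6-FAM labelling, HpaI digestion and capillary electrophoresis. Fitted bidirectionally versus DMSO.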

[18] = ATG_TA_CIS: Attagene CIS-FACTORIAL HepG2 Assay for human TA Basal Promoter (AID 2282964); settings: HepG2 Attagene CIS-factorial TA basal promoter reporter; actives raise or lower the signal
In short: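 Multiplexed mRNA reporter assay, HepG2, 24 h. Reporter cDNA amplified, 6-FAM primer-extended, HpaI-cut, CE-sized; DMSO = negative control and baseline.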

[19] = ATG_PXRE_CIS: Attagene CIS-FACTORIAL HepG2 Assay for human Pregnane X Receptor Element (PXRE) (AID 2282957); settings: HepG2 Attagene CIS-FACTORIAL PXRE reporter, mRNA; actives raise or lower the signal
In short: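 Multiplexed cis-reporter assay in transiently transfected human HepG2 cells; 24 h chemical exposure. Reporter transcripts quantified by RT-PCR with fluorescent labeling and capillary electrophoresis.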

Measured: AC50

Sequence of Heat shock factor protein 1 (Homo sapiens) (Q00613 whole entry, looked up): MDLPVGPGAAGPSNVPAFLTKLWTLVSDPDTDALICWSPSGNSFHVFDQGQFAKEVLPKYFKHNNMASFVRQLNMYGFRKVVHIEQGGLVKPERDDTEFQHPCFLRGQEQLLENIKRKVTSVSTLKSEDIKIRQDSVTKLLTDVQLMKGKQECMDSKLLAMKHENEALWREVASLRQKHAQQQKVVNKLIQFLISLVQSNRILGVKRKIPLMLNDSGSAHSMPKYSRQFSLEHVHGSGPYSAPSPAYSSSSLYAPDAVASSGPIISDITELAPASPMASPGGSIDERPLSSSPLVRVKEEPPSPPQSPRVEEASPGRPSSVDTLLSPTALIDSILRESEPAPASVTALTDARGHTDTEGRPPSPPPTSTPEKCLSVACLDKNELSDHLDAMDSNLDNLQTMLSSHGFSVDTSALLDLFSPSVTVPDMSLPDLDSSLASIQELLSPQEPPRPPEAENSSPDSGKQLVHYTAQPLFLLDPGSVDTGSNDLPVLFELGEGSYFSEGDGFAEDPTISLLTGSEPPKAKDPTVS
Sequence of Signal transducer and activator of transcription 3 (Homo sapiens) (P40763 whole entry, looked up): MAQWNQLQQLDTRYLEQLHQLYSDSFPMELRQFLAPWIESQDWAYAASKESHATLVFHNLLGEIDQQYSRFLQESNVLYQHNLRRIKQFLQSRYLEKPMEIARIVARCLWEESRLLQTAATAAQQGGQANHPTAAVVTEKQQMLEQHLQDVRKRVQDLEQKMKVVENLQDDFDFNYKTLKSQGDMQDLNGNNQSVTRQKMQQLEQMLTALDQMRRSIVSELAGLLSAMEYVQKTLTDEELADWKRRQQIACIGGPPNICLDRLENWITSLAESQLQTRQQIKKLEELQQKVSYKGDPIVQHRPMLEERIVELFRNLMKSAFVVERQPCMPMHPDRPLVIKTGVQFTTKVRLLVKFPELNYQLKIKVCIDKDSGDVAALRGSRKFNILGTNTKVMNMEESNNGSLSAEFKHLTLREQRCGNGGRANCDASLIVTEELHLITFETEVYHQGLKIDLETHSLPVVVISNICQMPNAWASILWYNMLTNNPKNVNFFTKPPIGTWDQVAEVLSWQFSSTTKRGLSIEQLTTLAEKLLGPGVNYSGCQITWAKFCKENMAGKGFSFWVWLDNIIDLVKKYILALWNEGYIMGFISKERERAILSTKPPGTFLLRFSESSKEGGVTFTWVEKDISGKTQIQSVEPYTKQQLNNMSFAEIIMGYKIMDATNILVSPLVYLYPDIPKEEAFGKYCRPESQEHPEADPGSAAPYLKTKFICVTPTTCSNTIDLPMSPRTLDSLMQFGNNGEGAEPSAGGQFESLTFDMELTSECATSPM
Sequence of Paired box protein Pax-6 (Homo sapiens) (P26367 whole entry, looked up): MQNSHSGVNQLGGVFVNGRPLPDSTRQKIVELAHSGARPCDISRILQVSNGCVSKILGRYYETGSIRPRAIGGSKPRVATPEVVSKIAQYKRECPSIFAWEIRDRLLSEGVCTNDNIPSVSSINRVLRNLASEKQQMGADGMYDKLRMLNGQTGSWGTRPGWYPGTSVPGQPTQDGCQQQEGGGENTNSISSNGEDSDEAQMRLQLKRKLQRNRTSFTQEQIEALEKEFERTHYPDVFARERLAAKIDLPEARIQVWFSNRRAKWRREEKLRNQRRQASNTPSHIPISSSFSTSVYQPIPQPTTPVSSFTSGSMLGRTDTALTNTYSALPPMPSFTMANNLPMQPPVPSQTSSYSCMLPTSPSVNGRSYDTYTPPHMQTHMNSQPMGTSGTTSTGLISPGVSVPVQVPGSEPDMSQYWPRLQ
Sequence of Transcription factor Sp1 (Homo sapiens) (P08047 whole entry, looked up): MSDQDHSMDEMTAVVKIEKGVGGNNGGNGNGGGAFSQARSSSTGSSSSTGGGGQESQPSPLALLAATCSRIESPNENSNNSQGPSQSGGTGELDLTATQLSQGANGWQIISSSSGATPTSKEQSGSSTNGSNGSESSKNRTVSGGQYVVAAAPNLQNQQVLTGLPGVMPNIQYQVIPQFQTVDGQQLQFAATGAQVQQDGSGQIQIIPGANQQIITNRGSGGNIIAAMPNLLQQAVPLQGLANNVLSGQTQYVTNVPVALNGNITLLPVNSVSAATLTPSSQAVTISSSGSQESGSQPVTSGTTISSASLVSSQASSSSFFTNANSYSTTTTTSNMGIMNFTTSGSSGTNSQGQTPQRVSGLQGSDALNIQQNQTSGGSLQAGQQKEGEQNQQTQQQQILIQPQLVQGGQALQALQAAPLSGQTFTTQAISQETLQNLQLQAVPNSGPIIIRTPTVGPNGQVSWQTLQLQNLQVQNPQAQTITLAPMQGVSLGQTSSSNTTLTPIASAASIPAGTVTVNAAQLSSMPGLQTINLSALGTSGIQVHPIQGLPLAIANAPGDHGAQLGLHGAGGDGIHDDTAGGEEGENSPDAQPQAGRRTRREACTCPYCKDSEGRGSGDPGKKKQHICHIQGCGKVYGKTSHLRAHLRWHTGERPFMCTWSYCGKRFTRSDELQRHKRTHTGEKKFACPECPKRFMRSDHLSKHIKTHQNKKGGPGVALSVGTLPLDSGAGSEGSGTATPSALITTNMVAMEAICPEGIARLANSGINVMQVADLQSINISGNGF
Sequence of Hypoxia-inducible factor 1-alpha (Homo sapiens) (Q16665 whole entry, looked up): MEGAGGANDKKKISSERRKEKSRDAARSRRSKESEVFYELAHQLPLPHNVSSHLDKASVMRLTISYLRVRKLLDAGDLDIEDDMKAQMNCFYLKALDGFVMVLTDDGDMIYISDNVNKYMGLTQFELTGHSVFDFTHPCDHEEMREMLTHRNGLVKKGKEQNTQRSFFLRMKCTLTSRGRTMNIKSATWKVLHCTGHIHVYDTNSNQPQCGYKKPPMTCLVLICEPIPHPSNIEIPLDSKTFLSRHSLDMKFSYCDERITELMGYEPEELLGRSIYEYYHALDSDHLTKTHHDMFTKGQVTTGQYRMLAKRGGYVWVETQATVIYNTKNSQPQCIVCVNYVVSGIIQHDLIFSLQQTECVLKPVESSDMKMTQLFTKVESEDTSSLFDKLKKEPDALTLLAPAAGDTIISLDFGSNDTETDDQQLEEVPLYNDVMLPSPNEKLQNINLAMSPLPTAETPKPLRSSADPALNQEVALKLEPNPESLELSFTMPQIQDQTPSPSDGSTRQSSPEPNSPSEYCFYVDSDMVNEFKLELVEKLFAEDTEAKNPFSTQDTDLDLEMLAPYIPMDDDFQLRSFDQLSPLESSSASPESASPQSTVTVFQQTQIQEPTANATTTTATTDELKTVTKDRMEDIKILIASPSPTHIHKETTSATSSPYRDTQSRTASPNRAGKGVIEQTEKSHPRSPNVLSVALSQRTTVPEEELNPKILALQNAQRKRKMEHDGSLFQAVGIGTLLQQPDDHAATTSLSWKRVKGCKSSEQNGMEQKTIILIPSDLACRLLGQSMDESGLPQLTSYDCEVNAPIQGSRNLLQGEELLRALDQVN
Sequence of Bile acid receptor (Homo sapiens) (Q96RI1 whole entry, looked up): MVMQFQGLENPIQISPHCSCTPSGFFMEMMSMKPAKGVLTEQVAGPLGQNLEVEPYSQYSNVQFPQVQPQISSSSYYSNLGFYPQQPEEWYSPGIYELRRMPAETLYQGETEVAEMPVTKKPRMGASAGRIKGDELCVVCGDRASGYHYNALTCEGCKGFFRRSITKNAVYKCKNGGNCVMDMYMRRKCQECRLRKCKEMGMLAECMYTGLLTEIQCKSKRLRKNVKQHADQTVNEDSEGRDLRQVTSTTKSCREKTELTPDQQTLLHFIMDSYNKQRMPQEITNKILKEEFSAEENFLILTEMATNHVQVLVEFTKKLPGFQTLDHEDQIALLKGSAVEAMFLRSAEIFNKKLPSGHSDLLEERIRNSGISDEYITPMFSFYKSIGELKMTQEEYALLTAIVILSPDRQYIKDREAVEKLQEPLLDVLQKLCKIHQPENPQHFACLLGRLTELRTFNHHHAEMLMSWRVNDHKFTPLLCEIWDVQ
Sequence of Hepatocyte nuclear factor 6 (Homo sapiens) (Q9UBC0 whole entry, looked up): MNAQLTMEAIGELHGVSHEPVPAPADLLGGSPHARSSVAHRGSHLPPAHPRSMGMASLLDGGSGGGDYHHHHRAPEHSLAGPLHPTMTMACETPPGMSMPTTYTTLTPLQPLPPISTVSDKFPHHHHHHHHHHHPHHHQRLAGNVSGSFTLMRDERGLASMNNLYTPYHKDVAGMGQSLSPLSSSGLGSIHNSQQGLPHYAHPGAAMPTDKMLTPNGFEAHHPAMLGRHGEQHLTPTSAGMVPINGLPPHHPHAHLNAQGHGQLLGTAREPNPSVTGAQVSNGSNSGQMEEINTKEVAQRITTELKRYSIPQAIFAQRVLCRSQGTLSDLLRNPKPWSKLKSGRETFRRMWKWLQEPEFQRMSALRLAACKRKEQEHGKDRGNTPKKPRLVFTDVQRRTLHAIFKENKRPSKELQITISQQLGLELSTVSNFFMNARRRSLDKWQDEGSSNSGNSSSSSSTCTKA

O=C(Cl)C(F)(F)C(F)(F)C(F)(F)C(F)(F)C(F)(F)C(F)(F)C(F)(F)C(F)(F)F
active: [3] 33.4 µM | [8] 49.6 µM | [9] 48 µM | [11] 54.1 µM | [12] 33.4 µM | [13] 44.5 µM
not listed: [19]
inactive: all other assays above

Nc1ccc(S(=O)(=O)Nc2nccs2)cc1
not listed: [1] | [4] | [6] | [10] | [13]
inactive: all other assays above

[Co]
active: [19] 13.8 µM
inactive: all other assays above

CCCCCCOC(=O)c1ccccc1
not listed: [19]
inactive: all other assays above

O=C(O)C(F)(F)C(F)(F)C(F)(F)C(F)(F)C(F)(F)C(F)(F)C(F)(F)C(F)(F)Cl
active: [3] 32.1 µM and 50 µM | [6] 50 µM | [8] 75.8 µM and 82.1 µM | [9] 55.5 µM and 66.6 µM | [11] 59.1 µM and 50 µM | [19] 13.7 µM | [12] 39.2 µM and 35.4 µM | [13] 28.4 µM and 57.9 µM | [18] 50 µM
inactive: [1] | [2] | [5] | [7] | [10] | [19] | [14] | [15] | [16] | [17] | [18]

CCN(Cc1cccc(S(=O)(=O)O)c1)c1ccc(C(=C2C=CC(=[N+](CC)Cc3cccc(S(=O)(=O)O)c3)C=C2)c2ccc(O)cc2S(=O)(=O)[O-])cc1
active: [12] 17.8 µM
not listed: [10]
inactive: all other assays above

CCCCOc1ccc(N)cc1
not listed: [4] | [19]
inactive: all other assays above

CC/C=C\CCOC(C)=O
not listed: [19]
inactive: all other assays above

FC(F)(F)C(F)(F)C(F)(F)C(F)(F)C(F)(F)C(F)(F)C(F)(F)C(F)(F)F
not listed: [19]
inactive: all other assays above

C#C[C@]1(O)CC[C@H]2[C@@H]3CCc4cc(OC)ccc4[C@H]3CC[C@@]21C
active: [9] 7.54 µM
not listed: [10] | [19]
inactive: all other assays above

CCO[Si](CCC(F)(F)C(F)(F)C(F)(F)C(F)(F)C(F)(F)C(F)(F)F)(OCC)OCC
not listed: [4]
inactive: all other assays above

O=C(O)C(F)(F)C(F)(F)C(F)(F)C(F)(F)C(F)(F)C(F)(F)C(F)(F)C(F)(F)C(F)(F)C(F)(F)C(F)(F)C(F)(F)C(F)(F)F
not listed: [19]
inactive: all other assays above
